# According to PubChem BioAssay (NCI):
# This is part of a sample that, as a whole, favours compounds with a hit. Of some 83,000 tested, about 20% had one in any assay.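 Assay: single dose, 48 h. Readout: percent growth (0 = no net growth; negative = cell death). Active: <10.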 Unmarked numbers belong to inactive results. Activity calls are given as the source filed them.
# How the values were obtained:
# Test in all cases: NCI-60 one-dose screen, 48 h (100 = growth as untreated, 0 = no growth, -100 = all killed)
# Settings in all cases: 10 µM unless noted
# RPMI-8226 leukemia = tested on: RPMI-8226 leukemia
# OVCAR-8 ovarian = tested on: OVCAR-8 ovarian
# OVCAR-5 ovarian = tested on: OVCAR-5 ovarian
# OVCAR-4 ovarian = tested on: OVCAR-4 ovarian
# SK-OV-3 ovarian = tested on: SK-OV-3 ovarian
# IGROV1 ovarian = tested on: IGROV1 ovarian
# OVCAR-3 ovarian = tested on: OVCAR-3 ovarian
# HS 578T breast = tested on: HS 578T breast
# NCI/ADR-RES ovarian = tested on: NCI/ADR-RES ovarian
# SR leukemia = tested on: SR leukemia
SMILES,growth (RPMI-8226 leukemia),growth (OVCAR-8 ovarian),growth (OVCAR-5 ovarian),growth (OVCAR-4 ovarian),growth (SK-OV-3 ovarian),growth (IGROV1 ovarian) [%],growth (OVCAR-3 ovarian),growth (HS 578T breast),growth (NCI/ADR-RES ovarian),growth (SR leukemia)
COc1ccc([C@H]2C(C(=O)c3ccc(Cl)cc3)C3(N[C@@H]2c2ccccc2)C(=O)Nc2ccccc23)cc1 (stereo partly drawn),10.4%,32.7%,50.5%,31.1%,72.5%,35.6,27.4%,53.7%,12.2%,–
Cc1ccc(Cl)cc1NC(=O)N/C(N)=N/c1nc2ccccc2s1,-7.24% (active),-51.4% (active),-28.7% (active),-34.8% (active),-25.6% (active),–,-67.7% (active),–,-34.8% (active),5.59% (active)
N#Cc1cc(-c2ccnc(Nc3ccc(N4CCN(C5COC5)CC4)cc3)n2)ccc1N1CCCC1,36.6%,79.5%,93.5%,43.9%,52.8%,–,94.5%,21.6%,92.2%,23%
NC(=Nc1ccc(OCCCCCCCCn2cnnn2)cc1)c1ccccc1,29.5%,–,23.1%,56%,35.3%,24.4,–,22%,–,14.6%
CC1=C(C(=O)Nc2ccccc2)C(c2cccc3ccccc23)n2c(nc3ccccc32)N1 (stereo not drawn),76.9%,-0.819% (active),76.3%,42.3%,-2.39% (active),–,38.6%,–,32.2%,72.4%
c1n[nH]cc1-c1nc2ccc3[nH]ncc3c2c2c1CC1(CCOCC1)CC2,49.8%,35.4%,87.7%,70.2%,-0.483% (active),–,52.5%,5.29% (active),96.5%,2.94% (active)
O=C1NC(=NC23CC4CC(CC(C4)C2)C3)N/C1=C\c1ccc2ncccc2c1,-31.1% (active),5.28% (active),45.7%,-14.4% (active),-57.4% (active),–,-55.3% (active),-15.3% (active),-28.7% (active),–
